The results in this text go back to PubChem BioAssay (NCATS).

Results filed as inconclusive are left out. Values without a mark were called inactive. Calls come from the whole dose curve; as a rule, active = well fitted curve in the direction sought with a large enough effect; inconclusive = small, poorly fitted or top-dose-only effect, or another doubt; inactive = no such curve, though single readings can be large or run the other way.
% is set by controls: 0 for no effect and ±100 for the full control effect.

Metallo-beta-lactamase type 2 (Klebsiella pneumoniae), sequence (C7C422 whole entry, looked up): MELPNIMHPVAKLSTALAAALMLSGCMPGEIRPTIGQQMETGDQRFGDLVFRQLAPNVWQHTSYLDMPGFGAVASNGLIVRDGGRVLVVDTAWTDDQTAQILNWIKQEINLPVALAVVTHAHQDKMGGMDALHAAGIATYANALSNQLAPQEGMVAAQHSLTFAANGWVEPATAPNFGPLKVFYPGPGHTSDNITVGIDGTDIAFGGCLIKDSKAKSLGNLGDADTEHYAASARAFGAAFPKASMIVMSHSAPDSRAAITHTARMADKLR

The target of this test is Metallo-beta-lactamase type 2 (Klebsiella pneumoniae) (UniProt C7C422). Briefly: qHTS to identify inhibitors of the New Delhi Metallo-beta-lactamase (NDM): assay validation screen against the NCATS LOPAC Collection (AID 1794843).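 Note: nitrocefin turnover by NDM-1 measured as 485 nm absorbance at plateau.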 The following applies: NDM-1 enzyme, nitrocefin hydrolysis, absorbance 485 nm; series mostly up to 38.4 µM; activity change, negative = inhibition: at the top concentration. In short, it runs like this:
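NDM-1 at 2 nM final in 50 mM HEPES pH 7.0 with 1 uM ZnSO4 and 0.01% Tween20 was preincubated with library compounds in DMSO. Nitrocefin (50 uM stock) was then added, and absorbance at 485 nm was read at the kinetic plateau.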
As for `COC1=C(OC)C(=O)c2ccccc2C1=O`, the “activity change, negative = inhibition” value was -5.69%.
On to `O=C(c1cc(O)c(O)c([N+](=O)[O-])c1)c1ccccc1F`, for which the “activity change, negative = inhibition” value was 12.2%.
The result for `Oc1ccccc1O` reads -1.01%.
The figure for `CN1CCc2cccc3c2C1Cc1ccc(O)c(O)c1-3` (stereo not given) is -3.32%.
The result for `COC(=O)C1=C(C)NC(C)=C(C(=O)OC)C1c1cccc(NC(=O)NCCCN2CCC(c3cccc(OC)c3)CC2)c1` reads -0.878%; that for `Oc1ccc(C2CNCc3sccc32)cc1O` (stereo not given), -7.59%.
`NO`: the “activity change, negative = inhibition” value is -16.6%.
The figure for `O=C1NCc2c1c1c3ccccc3[nH]c1c1[nH]c3ccccc3c21` is 41.6%.
The result for `N=c1ccn2c(n1)O[C@H]1[C@H](O)[C@@H](CO)O[C@H]12` reads -1.11%; that for `O=C1C(SCCO)=C(SCCO)C(=O)c2ccccc21`, -11.6%.
The figure for `O=C(O)CC[C@@H](C(=O)O)N1C(=O)c2ccccc2C1=O` is -3.53%; for `Oc1cc(O)cc(/C=C/c2ccc(O)c(O)c2)c1` it is -2.99%.
Consider `COc1ccc(Br)cc1S(=O)(=O)NC(=O)/C=C/c1ccccc1Cc1ccc2ccccc2c1`, for which the “activity change, negative = inhibition” value was -7.37%.
For `COc1ccc(/C=C2\COc3ccc(C)cc3C2=O)cc1O`, the “activity change, negative = inhibition” value is 2.62%.
Turning to `CCOC(=O)N1CCN(/[N+]([O-])=N/Oc2ccc([N+](=O)[O-])cc2[N+](=O)[O-])CC1`, the “activity change, negative = inhibition” value was 1.73%.
For the molecule `COc1ccc(NC(=O)/C=C/c2ccc(Cl)cc2)cc1`, the “activity change, negative = inhibition” value is -14%.
The result for `CCN(CC)CCCCNc1ncc2cc(-c3c(Cl)cccc3Cl)c(NC(=O)NC(C)(C)C)nc2n1` reads -7.4%; that for `CC(C)(C=O)Cc1cc(C(C)(C)C)c(O)c(C(C)(C)C)c1`, 8.6%; that for `COc1ccccc1CNCCCCCCNCCCCCCCCNCCCCCCNCc1ccccc1OC`, -12.5%.
The result for `Fc1ccc(C(OCCCc2cnc[nH]2)c2ccc(F)cc2)cc1` reads -9.72%.
